Assay results from the supplement of paper PMC9897528.
A number with no mark means an inactive call.

System: Scedosporium aurantiacum CBS 136046
Assay: growth inhibition relative to DMSO control (OD600); higher = more antifungal activity, active = 80 or more; extreme values may be limits of the assay
Conditions: 5 µM; 72 h; 37 °C
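Also: conidia screened in RPMI 1640 medium under 5% CO2, growth read by spectrophotometer, medium with 0.5% DMSO serving as the untreated reference.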

Structure (SMILES)	growth inhibition [%]
CN(C(=O)C1(c2ccc(Cl)cc2)CCC1)c1ccccc1	13.9
Cc1oncc1C(=O)Nc1ccc(C(F)(F)F)cc1	15.6
CC#C[C@]1(O)CC[C@H]2[C@@H]3CCC4=CC(=O)CCC4=C3[C@@H](c3ccc(N(C)C)cc3)C[C@@]21C	11.4
O=C(NC(=O)N1CCCc2ccccc21)c1cccc(Cl)c1	5.71
CCc1cc(CCCOc2c(C)cc(-c3noc(C(F)(F)F)n3)cc2C)on1	7.39
O=C(Nc1cccc(C2=NCCN2)c1)c1ccc(-c2ccc(C(=O)Nc3cccc(C4=NCCN4)c3)cc2)cc1	1.73
Cc1ccc(S(=O)(=O)Nc2cccc3cccnc23)cc1	42.5
C[C@H](Cn1cnc2c(N)ncnc21)OCP(=O)(O)O	13.7
CC[C@H](CO)Nc1nc(NCc2ccccc2)c2ncn(C(C)C)c2n1	10
CCOC(=O)/C=C/[C@H](C[C@@H]1CCNC1=O)NC(=O)[C@H](CC)n1cccc(NC(=O)c2cc(C)on2)c1=O	2
NC(=O)[C@@H]1CC[C@@H]2CN1C(=O)N2OS(=O)(=O)O	0
CN1c2ccc(Cl)cc2N(c2ccccc2)C(=O)c2cn(Cc3ccc(CN4CCOCC4)cc3)nc21	17.1
c1ccc(-c2nnc3c4ccccc4c(N4CCNCC4)nn23)cc1	23.6
CC(C)Oc1ccc(-c2nc(-c3cccc4c3CC[C@@H]4NCCO)no2)cc1C#N	25.4
NS(=O)(=O)c1ccc(NC(=O)NC(c2ccccc2)c2ccccc2)cc1	25.6
Cc1c(N)cccc1Cn1ccc(OCCc2cccs2)cc1=O	2.23
COc1c(NC(=O)[C@H]2CC[C@@H](COc3ccc([N+](=O)[O-])cc3)CC2)c(F)cc2c(=O)c(C(=O)O)cn(C3CC3)c12	15.5
COc1ccc(-n2cnc3cc(NCc4ccco4)ccc32)cc1	9.11
O=c1ccc2ncc(=O)n3c2n1CC3CN1CCC(NCc2cc3c(cn2)OCCC3)CC1 (configuration not stated)	0
CCCCOC(=O)Nc1cc2nc(C3CCCCC3)[nH]c2cc1N(CC)CC	39.7
Cc1cc(NS(=O)(=O)c2ccc(-c3ccc(F)cc3F)cc2)no1	11.5

Structure (SMILES)	growth inhibition [%]
NNC(=O)c1ccncc1	3.54
OC(Cn1cncn1)(Cn1cncn1)c1ccc(F)cc1F	29.9
COc1ccc(CNC(=O)C(NS(=O)(=O)c2ccc3nc(C)sc3c2)C(C)C)cc1 (configuration not stated)	26.3
Nc1cnn(C2OC(CO)C(O)C2O)c(=O)n1 (configuration not stated)	8.41
O=c1cc(NCCCN[C@@H]2CCOc3c(Br)cc(Br)cc32)[nH]c2ccsc12	17.3
COc1cc(NCc2ccc3nc(N)nc(N)c3c2C)cc(OC)c1OC	0.273
CC(C)n1cnc2c(NCc3ccccc3)nc(NCc3ccccc3)nc21	39.6
CC(C)N(c1cc(-c2ccccc2)sc1C(=O)O)C(=O)[C@H]1CC[C@H](C)CC1	16.1
CC(=O)N[C@H](C)C(=O)N[C@H](Cc1ccccc1)C(=O)O	10.8
CN(C)CCCNC(=O)c1ccc(-c2cc(O)c3ncccc3c2)cc1	11.4
COc1ccc(NC(=O)CC2Sc3ncnn3C2=O)cc1 (configuration not stated)	0
CC(C)Nc1ncnc2c1cnn2-c1ccc(Cl)cc1	10.7
O=C(O)c1ccccc1Sc1ncnc2sc3c(c12)CCC3	1.9
C(=C\c1nc2ccccc2[nH]1)/c1ccc2c(c1)OCO2	17.1
NC(=S)N/N=C/c1ncccc1N	23.2
CC1(C)CC(NC(=O)C(=O)Nc2ccc(Cl)cc2)CC(C)(C)N1	8.43
N=c1n(CCN2CCCCC2)c2ccccc2n1CC(O)COc1ccc(Cl)cc1Cl (configuration not stated)	25.3
O=C(O)c1ccc(-c2ccc(O[C@H]3O[C@H](CO)[C@@H](O)[C@H](O)[C@@H]3O)cc2)cc1	10.9
N=C(N)c1ccc(COc2ccc(Cl)cc2)cc1	19.9
CCn1cc(C(=O)O)c(=O)c2cc(F)c(N3CCNC(C)C3)c(F)c21 (configuration not stated)	4.34
CSC[C@H]1CN(Cc2c[nH]c3c(N)ncnc23)C[C@@H]1O	10.5
